Assays:
CHO = test: % viability of CHO cells (MTT); higher = less toxic; conditions: 48 h
In short: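 CHO cells seeded at 10^6 cells/well were exposed to compound at 2 or 20 µM for 48 h. Survival, as percent of untreated cells, was measured with the colorimetric tetrazolium (MTT) assay.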

HepG2-A16-CD81 = test: % inhibition of HepG2 viability (CellTiter-Glo); higher = more toxic; conditions: 5 µM;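 note: HepG2-A16-CD81 hepatoma cells plated as in the liver-stage assay but without sporozoites, with DMSO wells as negative and 25 µM puromycin as positive control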
[1] = test system: Plasmodium falciparum NF54 stage IV/V gametocytes; test: % inhibition of gametocyte viability (PrestoBlue); higher = more inhibition; conditions: 48 h
In short: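 Compound was tested at 1 or 5 µM against Stage IV/V NF54 gametocytes plated at 100 µL/well (2% gametocytaemia, 5% haematocrit). After 48 h of stationary, hypoxic incubation at 37 °C, 10 µL PrestoBlue was added for 2 h before reading 612 nm fluorescence from 70 µL of transferred supernatant. Gametocyte viability inhibition, as a percentage, was scaled against vehicle and kill controls from a single run.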

[2] = test system: Plasmodium falciparum NF54 asexual blood stage; test: % inhibition of asexual blood stage proliferation (pLDH); higher = more inhibition; conditions: 72 h
In short: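 In 96-well plates, compound at 2 or 20 µM was added to Plasmodium falciparum NF54 ring-stage cultures (1% haematocrit, 2% parasitaemia). Plates were incubated for 72 h at 37 °C in 4% CO2, 3% O2 and 93% N2, and survival was then read at 620 nm using the parasite lactate dehydrogenase assay. Inhibition of asexual proliferation, expressed as a percentage, was normalised to controls.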

[3] = test system: Plasmodium falciparum NF54 stage IV/V gametocytes; test: % inhibition of gametocyte viability (ATP bioluminescence); higher = more inhibition; conditions: 24 h
In short: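 Density gradients were used to enrich stage IV/V NF54 gametocytes, which were then seeded into 96-well plates at 30,000 per well with compound at 1 or 5 µM. The plates were incubated at 37 °C for 24 h, and ATP was measured with the Promega BacTiter Glo bioluminescence system. Percent inhibition of gametocyte viability was normalised to the plate controls from a single run.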

[4] = test system: Plasmodium falciparum NF54 stage IV/V gametocytes; test: % inhibition of gametocyte viability (luciferase reporter); higher = more inhibition; conditions: 48 h
In short: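 Luminescence from 30 µL lysate combined with 30 µL Promega luciferin substrate was recorded on a GloMax-Multi+ reader using 10 s integration. The lysate came from stage IV/V NF54-Pfs16-GFP-Luc gametocytes (2% gametocytaemia, 2% haematocrit) held with compound at 1 or 5 µM for 48 h at 37 °C under stationary, hypoxic conditions. Percent inhibition was normalised against controls run once.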

Structure (SMILES)	% viability of CHO cells (CHO; 2 µM)	% viability of CHO cells (CHO; 20 µM)	% inhibition of HepG2 viability (HepG2-A16-CD81)	% inhibition of gametocyte viability ([1]; 1 µM)	% inhibition of gametocyte viability ([1]; 5 µM)	% inhibition of asexual blood stage proliferation ([2]; 2 µM)	% inhibition of asexual blood stage proliferation ([2]; 20 µM)	% inhibition of gametocyte viability ([3]; 1 µM)	% inhibition of gametocyte viability ([3]; 5 µM)	% inhibition of gametocyte viability ([4]; 1 µM)	% inhibition of gametocyte viability ([4]; 5 µM)
O=C(O)c1sccc1S(=O)(=O)n1ccc2cc(Br)ccc21	93.4%	97.8%	-1.44%	12.3%	30.7%	49.8%	84.9%	< 0%	< 0%	< 0%	< 0%
CCCCSc1nc(N)c2[nH]c(=O)c(=O)n(Cc3ccccc3)c2n1	114%	55.2%	4.02%	1.71%	21.9%	14.9%	14.6%	< 0%	< 0%	< 0%	< 0%
N[C@H]1CCC[C@H]1C(=O)O	109%	145%	-8.85%	35.6%	26.5%	31.3%	18.9%	< 0%	< 0%	< 0%	< 0%
CC(C)(C)c1ccc(C(Cn2cccc(C(F)(F)F)c2=O)NC2Cc3ccccc3C2)cc1 (stereo unspecified)	106%	94.3%	-1.5%	10%	21.3%	32.7%	69.1%	< 0%	< 0%	< 0%	3.42%
CCCCCCC1c2ccc(O)cc2Oc2cc(O)ccc21	80.1%	49.3%	11.4%	5.99%	< 0%	-7.32%	12.9%	4.64%	15.4%	< 0%	< 0%
Nc1nc(O)c2ncn(COC(CO)CO)c2n1	83.5%	59.2%	3.01%	< 0%	< 0%	6.2%	41.8%	< 0%	0.568%	7.58%	< 0%
Cc1oncc1C(=O)Nc1ccc(C(F)(F)F)cc1	113%	96.1%	-5.44%	< 0%	< 0%	50.7%	38%	12%	< 0%	23.8%	45.6%
CCc1cc(O)c(Oc2cccnc2N)cc1F	64.8%	62.9%	-0.638%	< 0%	< 0%	8.28%	20.8%	< 0%	< 0%	< 0%	< 0%
FC(F)(F)c1cc(C(F)(F)F)c2ccc3nc(-c4nnco4)cn3c2n1	93.3%	124%	8.21%	17.1%	21.3%	19.6%	26.8%	< 0%	< 0%	1.44%	18%
O=c1oc2ccc(Br)cc2cc1CSc1ncc[nH]1	112%	73.8%	3.9%	11.2%	7.96%	-5.59%	79%	6.38%	5.34%	4.59%	< 0%
CC(C)Nc1nc2cc(Cl)c(Cl)cc2n1[C@H]1O[C@@H](CO)[C@H](O)[C@@H]1O	71.9%	56.9%	-5.75%	17.6%	14%	66.8%	55.9%	< 0%	< 0%	< 0%	< 0%
C[C@H](NC(=O)C(=O)Nc1ccccc1C(C)(C)C)C(=O)N[C@@H](CC(=O)O)C(=O)COc1c(F)c(F)cc(F)c1F	113%	63.6%	0.382%	< 0%	< 0%	31.7%	46.9%	< 0%	< 0%	1.5%	2.48%
Nc1nc(Nc2ccc3nc(-c4ccc(F)cc4)cc(N)c3c2)cc(-c2ccccc2)n1	-4.05%	-8.47%	-4.55%	32.5%	84.6%	83%	96.9%	95.5%	95%	98.5%	98.6%
CCC[C@H](NC(=O)[C@@H]1[C@H]2CCC[C@H]2CN1C(=O)[C@@H](NC(=O)[C@@H](NC(=O)c1cnccn1)C1CCCCC1)C(C)(C)C)C(=O)C(=O)NC1CC1	94.8%	100%	-4.56%	< 0%	7.89%	49.1%	57%	6.88%	10.7%	3.5%	< 0%
CC(C)(C)c1ccc(Oc2ccc(N)cc2)cc1	130%	58.8%	-4.14%	< 0%	67%	-4.84%	55.8%	< 0%	< 0%	66.9%	89.3%
COc1ccc(SCC(=O)N2c3ccccc3Sc3ccccc32)cc1	91%	110%	7.46%	< 0%	< 0%	0.401%	35.5%	< 0%	< 0%	< 0%	< 0%
Clc1ccc(Cn2c(CN3CCCC3)nc3ccccc32)cc1	97.8%	91.5%	2.06%	23.6%	61%	11.9%	69%	10.2%	57.1%	1.55%	< 0%
CCN(CC)CCCC(C)Nc1ccnc2cc(Cl)ccc12 (stereo unspecified)	95.9%	76.9%	8.97%	16.9%	6%	85.8%	99.8%	< 0%	< 0%	29.7%	5.51%
Cc1cccc(C)c1C(=O)Nc1nc(-c2ccccn2)cc2ccccc12	104%	17.3%	32.4%	13.5%	53.2%	79.3%	104%	73.4%	90.8%	< 0%	68.3%
O=C(NCc1ccc2c3c(cccc13)C(=O)N2)c1cccs1	135%	156%	1.86%	< 0%	< 0%	6.3%	16%	< 0%	< 0%	< 0%	16.9%
Cc1cc(CCOc2c(C)cc(-c3nnn(C)n3)cc2C)on1	100%	105%	-1.96%	26.4%	21.8%	12.7%	31%	< 0%	< 0%	4.37%	32.2%

From the supplement of paper PMC7801607
